# From PubChem BioAssay (NCATS)
# Results filed as inconclusive are left out. Active and inactive are the calls of the source. Calls come from the whole dose curve; as a rule, active = well fitted inhibition curve with a large enough effect; inconclusive = small, poorly fitted or top-dose-only effect; inactive = flat fitted curve, though single readings scatter.
# Molecular target: Calcium and integrin-binding protein 1 (Homo sapiens) (UniProt Q99828)
# Assay: Primary qHTS for Identification of Calcium Integrin Binding Protein 1 (CIB1) Competitor (AID 1508620);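 note: GST tagged CIB1 binding a fluorescein labelled alphaIIb integrin peptide tracer; top concentration of the series differs between compounds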
# Details: CIB1-GST / FITC-alphaIIb peptide fluorescence polarization; series mostly up to 114 µM; activity change, negative = inhibition: at the top concentration
# Outline: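 Fluorescence polarization competition: CIB1-GST (1 uM final) preincubated with compound 15 min at room temperature, then FITC-labeled alphaIIb peptide (100 nM final) added for another 15 min. Polarization read at Ex 480/Em 540.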
# % is set by controls: 0 for no effect and ±100 for the full control effect.
# Sequence of Calcium and integrin-binding protein 1 (Homo sapiens) (Q99828 whole entry, looked up): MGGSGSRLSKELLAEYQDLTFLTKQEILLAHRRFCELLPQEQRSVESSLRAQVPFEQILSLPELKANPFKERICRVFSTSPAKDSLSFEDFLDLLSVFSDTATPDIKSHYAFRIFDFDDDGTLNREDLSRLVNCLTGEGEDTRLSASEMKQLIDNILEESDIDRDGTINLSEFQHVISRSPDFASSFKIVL
SMILES,"activity change, negative = inhibition",Potency
O=C1c2ccccc2C(=O)N1c1cccc2ccncc12,-3.22% (inactive),
O=C1Nc2ccccc2/C1=C/c1cc(Cl)c(O)c(Cl)c1,,inactive
CC(C)Nc1nc(C#N)nc(Nc2ccccc2)n1,-1.99% (inactive),
CCc1c(C)nc2cc(-c3ccc(OC)c(OC)c3)nn2c1N1CCCC1,-16.8% (inactive),
COc1cc(O)c(C(CC(=O)N2CCCC(C(C)C)C2)c2ccc3c(c2)OCO3)c(OC)c1 (centres undefined),-0.858% [at 228 µM] (inactive),
Cc1cc2c(s1)c1cnn(Cc3cccc([N+](=O)[O-])c3)c(=O)c1n2C,2.52% (inactive),
COc1ccc(C2c3c(nc(Cc4ccccc4)[nH]c3=O)Oc3ccc4ccccc4c32)cc1OC (centres undefined),1.52% (inactive),
Fc1ccc(CNc2nc(-c3ccccc3C(F)(F)F)nc3ccccc23)cc1,2.13% (inactive),
CC(Cc1ccccc1)C(=O)Nc1ccc(Cl)cc1C(=O)O (centres undefined),-6.77% (inactive),
c1nc(NCC2CCCC2)c2cc(-c3ccc4c(c3)OCO4)ccc2n1,10.5% (inactive),
Cc1nc(C)c(-c2ccc3ncnc(NCCc4cnc[nH]4)c3c2)s1,3.06% (inactive),
N=c1c2c(ccn1Cc1ccccc1)Oc1ccc3ccccc3c1C2c1ccccc1 (centres undefined),9.47% (inactive),
Cc1cn([C@H]2C[C@H](N[S+](=O)([O-])Cc3ccc(Cl)cc3)[C@@H](CO)O2)c(=O)[nH]c1=O,6.59% (inactive),
COc1ccc(S(=O)(=O)N2CCN(S(=O)(=O)c3ccc(OC)cc3)CC2)cc1,-0.0373% (inactive),
Cc1ccnc(NC(=S)N2CC3CN(c4ncc(C(F)(F)F)cc4Cl)CC3C2)c1 (centres undefined),-0.566% (inactive),
Cc1cccc(-c2ccc3ncnc(NCc4cccc(F)c4)c3c2)c1,0.984% (inactive),
COc1ccc(OC)c(C2=Nn3c(nnc3-c3cccc(OC)c3OC)SC2)c1,-2.66% (inactive),
Cc1noc(C)c1-c1ccc2ncnc(NCC3CCCCN3C)c2c1 (centres undefined),-0.508% (inactive),
Cc1cc(C)nc(NC(=S)N2CCN(c3ccc(Cl)cc3F)CC2)c1,-4.34% (inactive),
Cc1cc(-c2ccccc2)nc2c(C(=O)Nc3ccc4c(c3)CCC4)cnn12,1.99% (inactive),

SMILES,"activity change, negative = inhibition",Potency
Cc1ccsc1CNc1ncnc2ccc(-c3ccc4c(c3)OCO4)cc12,7.49% (inactive),
CC(C)(C)c1ccc(Nc2nc(C#N)nc(NC3CCCC3)n2)cc1,3.45% (inactive),
CS(=O)(=O)c1ccc(C(=O)OCC(=O)N2CCN(Cc3ccccc3)CC2)cc1[N+](=O)[O-],-14.7% (inactive),
N#Cc1c(-c2ccc(O)cc2)no[n+]1[O-],4.25% (inactive),
CCCCc1ccc(-c2ccc(=O)n(CC(=O)NCCc3ccccc3)n2)cc1,4.3% (inactive),
O=C(COC(=O)CNC(=O)c1ccccc1)Nc1ccccc1Cl,-1.75% (inactive),
Cc1cc(C)nc(NC(=S)N2CCN(c3ccc(F)c(Cl)c3)CC2)c1,-14.2% (inactive),
CC(C)Cc1ccc(-c2ccc(=O)n(CC(=O)NCCc3ccccc3)n2)cc1,-0.389% (inactive),
O=C(O)c1ccc2c(c1)C(=O)N([C@H](Cc1ccc(F)cc1)C(=O)O)C2=O,1.64% (inactive),
COc1ccc(Cn2ncc3c4sc(C)cc4n(C)c3c2=O)cc1F,-0.808% (inactive),
COCCNc1cc2c(cc1[S+](=O)([O-])Nc1ccc(C)c(C)c1)CCC(=O)N2,-1.9% (inactive),
Clc1cccc(CSc2nc3ncc(Br)cc3[nH]2)c1,7.18% (inactive),
Cc1cnc(-c2ccccc2C(C)C)nc1NCC1CCN(c2cccnc2)C1 (centres undefined),2.78% (inactive),
Cc1ccc2nc3sc(C(=O)N4CCC(C(N)=O)CC4)cc3cc2c1,-0.511% (inactive),
Cc1cc(C)nc(NC(=S)N2CCN(c3ccc4nncn4c3)CC2)c1,-7.09% (inactive),
O=C1Nc2ccccc2/C1=C\c1cc(Br)c(O)c(Br)c1,2.59% (inactive),
Cc1ccc(OCCn2c(CCNC(=O)c3ccncc3)nc3ccccc32)cc1,2.21% (inactive),
Cc1nc(-c2ccccc2C(C)C)nc(NCc2ccc(-c3cccnc3)cc2)c1C,4.31% (inactive),
CC(=O)c1ccc(-c2ccc3ncnc(NCc4ccc(C)o4)c3c2)o1,-7.5% (inactive),
